In PMC4336329 (PLoS ONE, 2015):
About 14,000 (4.5%) of roughly 310,000 compounds showed an effect of 50% or more. Effects have a minus sign here. The sample holds strong results, similar compounds and a random draw of the others, so the mix is not that of the screen.

Each molecule was assayed against human ether-à-go-go-related gene (hERG) potassium channel (human, UniProt Q12809) (assay: primary screen, population patch clamp on CHO cells stably expressing hERG; higher = less effect of the substance).
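Also: peak tail current of the secondary pulse compared with the same well before compound.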

Chain of human ether-à-go-go-related gene (hERG) potassium channel (Q12809 whole entry, looked up): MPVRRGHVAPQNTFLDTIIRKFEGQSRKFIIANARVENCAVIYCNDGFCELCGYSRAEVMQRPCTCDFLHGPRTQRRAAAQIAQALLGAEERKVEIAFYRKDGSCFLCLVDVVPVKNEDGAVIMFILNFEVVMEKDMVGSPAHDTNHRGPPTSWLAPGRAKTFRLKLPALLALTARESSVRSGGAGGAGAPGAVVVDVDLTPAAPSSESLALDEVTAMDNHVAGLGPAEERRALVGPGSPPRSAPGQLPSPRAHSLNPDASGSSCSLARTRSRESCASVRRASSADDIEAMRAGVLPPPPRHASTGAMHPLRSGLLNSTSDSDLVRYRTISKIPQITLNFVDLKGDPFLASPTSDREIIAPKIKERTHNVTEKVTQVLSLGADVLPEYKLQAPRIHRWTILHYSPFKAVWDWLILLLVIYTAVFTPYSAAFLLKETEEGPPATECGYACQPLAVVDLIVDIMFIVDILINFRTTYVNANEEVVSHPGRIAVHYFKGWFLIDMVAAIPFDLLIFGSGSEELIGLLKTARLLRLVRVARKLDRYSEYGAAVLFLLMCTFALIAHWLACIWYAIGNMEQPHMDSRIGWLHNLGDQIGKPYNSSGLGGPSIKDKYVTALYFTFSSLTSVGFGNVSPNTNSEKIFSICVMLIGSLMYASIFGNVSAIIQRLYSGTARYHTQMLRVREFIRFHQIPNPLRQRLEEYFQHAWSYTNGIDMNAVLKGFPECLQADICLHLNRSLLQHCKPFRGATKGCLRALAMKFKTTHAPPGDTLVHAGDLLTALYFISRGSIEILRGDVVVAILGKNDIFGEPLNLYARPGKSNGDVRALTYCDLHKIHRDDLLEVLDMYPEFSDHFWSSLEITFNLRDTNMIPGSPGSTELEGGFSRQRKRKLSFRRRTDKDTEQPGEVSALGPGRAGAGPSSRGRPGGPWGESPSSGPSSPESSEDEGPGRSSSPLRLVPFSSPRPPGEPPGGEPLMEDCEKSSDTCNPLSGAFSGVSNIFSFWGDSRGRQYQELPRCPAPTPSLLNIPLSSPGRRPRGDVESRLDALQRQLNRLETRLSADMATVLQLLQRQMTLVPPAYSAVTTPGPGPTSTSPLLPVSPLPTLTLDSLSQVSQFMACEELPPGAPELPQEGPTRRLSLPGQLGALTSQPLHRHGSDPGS

Row | SMILES | hERG current change (%, negative = inhibition) at 10uM
1 | O=C(O)c1ccc(N/N=C/c2ccc(OC(=O)c3cccc(Cl)c3)cc2)cc1 | -9.22%
2 | CCc1ccc(CN2CCC(n3nccc3NC(=O)C3CCCC3)CC2)cc1 | -76.3%
3 | CCOC(=O)c1ccc(NC(=O)Cc2coc3cc4c(cc23)CCC4)cc1 | 5.55%
4 | Cc1nnc2c(NC3CCCC3)nc3ccccc3n12 | -37.3%
5 | Cc1nc2c(c(=O)n1CCC1=CCCCC1)c1nc3ccccc3nc1n2/N=C/c1ccco1 | -22%
6 | Cc1c(C(=O)N2CCN(S(C)(=O)=O)CC2)oc2ccccc12 | 3.49%
7 | Cn1c(=O)c2c(nc(N3CCN(C(=O)c4ccco4)CC3)n2CCSc2ncccn2)n(C)c1=O | -57.4%
8 | COc1ccc(Cl)cc1S(=O)(=O)N1CCCC(C(=O)N2CCCC2)C1 (stereo not shown) | -5.2%
9 | O=C(NCCCN1CCOCC1)/C(=C/c1cccs1)NC(=O)c1ccccc1 | -21.8%
10 | CC1CC(OCC(O)CN2CCN(Cc3ccccc3)CC2)CC(C)(C)C1.Cl (stereo not shown) | -43.5%
11 | O=C(O)COc1ccc(S(=O)(=O)NCCc2ccccc2)cc1 | 6.4%
12 | CC(=O)N1N=C(c2cccc([N+](=O)[O-])c2)OC1c1ccc(Cl)cc1Cl (stereo not shown) | 8.14%
13 | CC(C)(C)NC(=O)C(c1ccccn1)N(C(=O)C1CSC(=O)C1)c1ccc(F)cc1 (stereo not shown) | 6.26%
14 | Cc1ccc(S(=O)(=O)c2nnn3c2nc(N2CCOCC2)c2ccccc23)c(C)c1 | -31.3%
15 | COc1ccc(N(CC(=O)NC2CCCCC2)C(=O)CCCC(=O)Nc2ccccn2)cc1 | -65.9%
16 | C/C(CC(=O)Nc1cc(Cl)ccc1Cl)=N\NC(=O)c1ccco1 | -6.6%
17 | CC1CN(C(=S)Nc2ccc(SC(F)F)cc2)CC(C)O1 (stereo not shown) | -27.6%
18 | COCCCNC(=O)Cn1c(=O)n(Cc2ccccc2Cl)c(=O)c2cc(OC)c(OC)cc21 | 9.48%
19 | CCOc1ccc(CN2CCCC(N3CCN(c4ccc(OC)cc4)CC3)C2)cc1 (stereo not shown) | -64%
20 | CCOC(=O)N1CCC(NC(=O)CS(=O)Cc2nc(-c3ccc(Cl)cc3)oc2C)CC1 (stereo not shown) | -47.4%

Row | SMILES | hERG current change (%, negative = inhibition) at 10uM
21 | CC1COc2c(N3CCN(C)CC3)c(F)cc3c(=O)c(C(=O)O)cn1c23 (stereo not shown) | 18.2%
22 | Cc1ccc(C(=O)n2c3ccccc3c3ccccc32)cc1 | 15.9%
23 | CCOC(=O)Cc1nn(C(C)C)c(=O)c2ccccc12 | 26.6%
24 | Cc1ccc(N2CC(C(=O)NCc3n[nH]c(=O)c4ccccc34)CC2=O)cc1 (stereo not shown) | -23.8%
25 | O=C(NNC(=O)c1ccc([N+](=O)[O-])o1)c1ccccc1 | -6.59%
26 | COc1ccc(CNC(=O)COC(=O)c2ccc(OCc3c(C)noc3C)cc2)cc1OC | 13.8%
27 | O=C1N=C(N2C=CC(=C3C=CNC=C3)C=C2)/C(=C/N=NC(=O)c2ccccc2)S1 | 30.3%
28 | CCN(CC)CCCN(C(=O)c1ccco1)c1nc(-c2ccc(C)cc2)cs1.Cl | -84.1%
29 | CCN(CC(=O)Nc1ccccc1OC)C(=O)c1cc(-c2ccccc2)nn1-c1ccccc1 | -36.9%
30 | Cc1cccc(C(=O)NCC(=O)N2CCC2)c1 | 2.59%
31 | CC1CCc2nn(CC(=O)NCCCN3CCCC3=O)cc2C1 (stereo not shown) | 10.2%
32 | O=c1c2ccccc2oc2cc(NCCCn3ccnc3)ccc12 | -60.9%
33 | Cc1cccc(NC(=O)C(Cc2ccccc2)n2cccc2)c1 (stereo not shown) | -51.2%
34 | O=C(CCNC(=O)c1ccc([N+](=O)[O-])cc1)Nc1ccc(S(=O)(=O)N2CCOCC2)cc1 | 2.67%
35 | CC1=Nc2ccccc2/C1=C/c1sc(=N)n(-c2nccs2)c1O | 10.5%
36 | Cc1ccc(CNC(=O)/C=C/c2ccc(Br)o2)cc1 | -26.2%
37 | CCN(Cc1cc2ccccc2[nH]c1=O)C(=O)C1CCCCC1 | -13.3%
38 | O=C1CCC(C(=O)NCCN2C(=O)S/C(=C\c3cccnc3)C2=O)=NN1 | 2.26%
39 | COc1ccc(-c2c(C(F)(F)F)oc3cc(OCC(=O)Nc4ccccc4C(F)(F)F)ccc3c2=O)cc1OC | 4.91%
40 | CCOc1ccc(N(CC(=O)NCCSCc2ccc(C)cc2)S(C)(=O)=O)cc1 | 10.1%

Row | SMILES | hERG current change (%, negative = inhibition) at 10uM
41 | O=C(O)C(F)(F)F.c1cn2c(NC3CCCCC3)c(-c3ccc(SC4CCCCC4)cc3)nc2cn1 | 9.49%
42 | CNC(=O)NC(=O)COC(=O)c1cccc(S(=O)(=O)N2CC3(C)CC2CC(C)(C)C3)c1 (stereo not shown) | -14.4%
43 | CCn1c(SCC(N)=O)nnc1-c1ccco1 | 3.15%
44 | O=c1nc2ccccc2c(NS(=O)(=O)c2ccccc2)n1-c1ccccc1 | 2.7%
45 | CC(=O)c1cccc(NC(=O)CN(C)S(=O)(=O)c2ccccc2)c1 | -11.5%
46 | CCOC(=O)N1CCN(Cc2cn[nH]c2-c2cc3ccccc3o2)CC1 | -34.4%
47 | COc1cccc(CN(C)CC2CCCN(CCc3ccc(Cl)cc3)C2)c1OC (stereo not shown) | -74.5%
48 | COc1ccc(OCc2cc(C(=O)NCc3nc(C)cs3)no2)c(Cl)c1 | -17.2%
49 | CCN(CC)S(=O)(=O)c1ccc(OC)c(NS(=O)(=O)c2ccc(F)cc2)c1 | -10.5%
50 | NC(=O)c1cc(S(=O)(=O)N2CCN(c3ccc([N+](=O)[O-])cc3)CC2)cs1 | -74.4%
51 | COc1ccccc1OCc1cc(C(=O)N2CCN(C)C(c3ccccc3)C2)no1 (stereo not shown) | -61.1%
52 | COc1ccc(S(N)(=O)=O)cc1C(=O)NCCCN1CCN(c2ccccc2OC)CC1.CS(=O)(=O)O | 2.27%
53 | CCOC(=O)C1(CCOc2ccccc2)CCN(C(=O)c2ccc(-n3cccn3)cc2)CC1 | -78.9%
54 | CCCCN1CCN=C1Nc1ccccc1 | 15.2%
55 | Cc1ccc(C(c2cc(Cl)c3cccnc3c2O)N2CCN(C)CC2)cc1 (stereo not shown) | -9.97%
56 | Cc1ccc(-c2nc(C(=O)NCCCN3CCOCC3)cc3c2[nH]c2ccccc23)cc1 | -15%
57 | Nc1nc(Nc2cccc(F)c2)nc(N2CCOCC2)c1[N+](=O)[O-] | -26.7%
58 | CCOC(=O)c1c(-c2ccc(C)cc2)csc1NC(=O)CCN1CCOCC1 | -42.1%
